Rpn11 inh = inhibitors of human proteasome Rpn11; human 26S proteasome, Ub4-pepOG fluorescence polarization; 20S core pre-blocked with epoxomicin; 360,000 tested, 0.59% active; AID 588493; O00487; inhibition, % at 20 µM;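 active means inhibition at 20 µM, scaled to each plate's controls, above about 33%, limit read from the data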
Rin1-Abl PPI inh = blocks binding of human Rin1 to Abl | AID 588664 | P00519+Q13671 | 360,000 tested, 0.4% active | inhibition, % at 7.35 µM | TR-FRET Rin1/Abl binding, biochemical; in the data active means inhibition above about 5%, passing the limit was not always enough
Target sequence (P00519 whole entry, looked up): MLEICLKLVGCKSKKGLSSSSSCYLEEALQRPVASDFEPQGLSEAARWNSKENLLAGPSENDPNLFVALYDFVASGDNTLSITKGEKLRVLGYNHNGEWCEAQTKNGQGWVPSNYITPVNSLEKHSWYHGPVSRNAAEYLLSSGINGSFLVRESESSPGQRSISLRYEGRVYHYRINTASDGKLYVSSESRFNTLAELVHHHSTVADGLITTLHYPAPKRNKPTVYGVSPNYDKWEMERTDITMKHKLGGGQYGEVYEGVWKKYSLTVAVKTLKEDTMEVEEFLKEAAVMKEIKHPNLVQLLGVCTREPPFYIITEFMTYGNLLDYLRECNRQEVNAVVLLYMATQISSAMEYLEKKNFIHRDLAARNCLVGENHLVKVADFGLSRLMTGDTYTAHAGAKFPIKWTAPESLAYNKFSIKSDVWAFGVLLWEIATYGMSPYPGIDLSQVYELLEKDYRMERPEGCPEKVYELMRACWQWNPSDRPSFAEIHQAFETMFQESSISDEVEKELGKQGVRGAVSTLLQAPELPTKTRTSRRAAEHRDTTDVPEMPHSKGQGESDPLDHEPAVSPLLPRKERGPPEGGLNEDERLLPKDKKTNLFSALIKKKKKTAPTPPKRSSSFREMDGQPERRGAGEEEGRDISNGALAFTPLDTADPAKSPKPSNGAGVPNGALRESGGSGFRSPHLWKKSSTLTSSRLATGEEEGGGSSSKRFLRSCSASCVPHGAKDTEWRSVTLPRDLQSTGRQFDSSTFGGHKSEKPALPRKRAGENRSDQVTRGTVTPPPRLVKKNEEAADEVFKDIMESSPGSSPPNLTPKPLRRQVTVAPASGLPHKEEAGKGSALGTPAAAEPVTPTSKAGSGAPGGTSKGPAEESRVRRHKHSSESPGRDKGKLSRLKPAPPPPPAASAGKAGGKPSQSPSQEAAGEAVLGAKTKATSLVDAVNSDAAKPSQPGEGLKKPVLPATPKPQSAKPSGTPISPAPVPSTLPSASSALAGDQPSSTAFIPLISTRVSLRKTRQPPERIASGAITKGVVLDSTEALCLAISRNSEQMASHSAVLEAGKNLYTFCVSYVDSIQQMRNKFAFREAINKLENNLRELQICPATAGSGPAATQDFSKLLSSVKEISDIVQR
Target sequence (Q13671 whole entry, looked up): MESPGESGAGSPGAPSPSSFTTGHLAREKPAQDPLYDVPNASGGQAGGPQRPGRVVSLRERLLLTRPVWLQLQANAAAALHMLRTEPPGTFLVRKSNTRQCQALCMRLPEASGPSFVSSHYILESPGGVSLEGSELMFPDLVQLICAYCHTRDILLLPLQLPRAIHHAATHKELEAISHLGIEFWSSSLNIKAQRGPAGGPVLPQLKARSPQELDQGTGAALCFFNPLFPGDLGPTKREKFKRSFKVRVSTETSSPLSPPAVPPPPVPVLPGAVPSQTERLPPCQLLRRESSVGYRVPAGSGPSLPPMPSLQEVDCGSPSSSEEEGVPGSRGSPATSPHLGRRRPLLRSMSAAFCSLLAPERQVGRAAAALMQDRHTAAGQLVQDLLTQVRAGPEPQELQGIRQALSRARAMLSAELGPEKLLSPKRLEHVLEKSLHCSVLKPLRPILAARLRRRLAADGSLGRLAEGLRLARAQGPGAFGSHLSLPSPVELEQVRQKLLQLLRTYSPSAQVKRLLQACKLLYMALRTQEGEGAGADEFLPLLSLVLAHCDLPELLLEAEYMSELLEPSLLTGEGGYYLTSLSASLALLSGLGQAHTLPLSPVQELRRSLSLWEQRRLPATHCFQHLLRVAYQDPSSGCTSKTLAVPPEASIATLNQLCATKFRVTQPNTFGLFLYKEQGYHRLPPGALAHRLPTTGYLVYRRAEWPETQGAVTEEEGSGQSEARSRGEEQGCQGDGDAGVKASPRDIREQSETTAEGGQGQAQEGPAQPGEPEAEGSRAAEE
Calb FLC = C. albicans growth modulation with fluconazole. 300,000 tested, 0.57% active. C. albicans CaCi-2 (fluconazole-resistant clinical isolate) + fluconazole, Alamar Blue growth, 48 h. growth inhibition, % (no concentration beside the values);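 active means growth inhibition above about 58% in most replicates, limit read from the data, passing the limit was not always enough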;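 further: all wells also contain fluconazole at 8 µg/ml as a sub-toxic cotreatment; 0% = median of DMSO wells and 100% = median of geldanamycin control wells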
IDE cell inh = inhibits human insulin-degrading enzyme in HEK cells. P14735. FAbetaB cleavage, fluorescence polarization. inhibition, % at 5.59 µM. 320,000 tested, 0.41% active;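 active means percent inhibition above the average of all tested compounds plus 3 SD, set per screening campaign, cut at about 16% in these data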;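 further: IDE supplied by intact live HEK cells; FP after avidin binding of uncleaved biotin substrate so inhibition keeps polarization high; 0% = DMSO wells and 100% = 60 µM reference IDE inhibitor Ii1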
TPT1 inhibitor = inhibitors of Candida albicans tRNA 2'-phosphotransferase TPT1; recombinant caTPT1, FP RNA substrate dephosphorylation; inhibition, % at 5 µM; 300,000 tested, 0.81% active; AID 1962;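 active means inhibition above the mean of all tested compounds plus 3 SD, set per screening campaign, cut at about 24% in these data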;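 further: plate controls were DMSO alone for no effect and ferristatin control at 100 nM for full effect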
IDE act = IDE (human) activation, cell-based. AID 493087. 340,000 tested, 0.073% active. activation, % at 5.96 µM. P14735. HEK cells, FAbeta-B cleavage, fluorescence polarization; 0% vehicle, 100% cell-free pure enzyme wells;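 active means activation above the mean of all tested compounds plus 3 SD, set per screening campaign, cut at about 17% in these data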
Starred values were filed as active, the others as inactive. This is a sample that favours compounds with a hit; in the whole collection about 2.3% have one here.

How did Oc1ccc(-[n+]2c(-c3ccccc3)cc(-c3ccccc3)cc2-c2ccccc2)cc1 do in these assays?
Rpn11 inh: -24.1; Rin1-Abl PPI inh: -5.5; Calb FLC: 102.6*; IDE cell inh: -1.6; TPT1 inhibitor: 1.2; IDE act: 2.4

Results for O=C1NC(=O)N(c2ccccc2F)C(=O)/C1=C/c1ccc(Sc2nc3ccccc3[nH]2)o1 ?
Rpn11 inh: 83.0*; Rin1-Abl PPI inh: -0.2; IDE cell inh: 34.0*; TPT1 inhibitor: 0.7; IDE act: -43.7

Results for CC[n+]1c(/C=C/C=C/c2ccc(N(C)C)cc2)sc2ccccc21 ?
Rpn11 inh: 22.7; Rin1-Abl PPI inh: -33.4; Calb FLC: 102.4*; IDE cell inh: -5.3; TPT1 inhibitor: 2.9; IDE act: -8.3

Results for Cc1ccc2[nH]c3c(c2c1)CN(C(=O)CN1C[C@H]2C[C@@H](C1)c1cccc(=O)n1C2)CC3 ?
Rpn11 inh: -25.1; Rin1-Abl PPI inh: -1.1; Calb FLC: -12.7; IDE cell inh: 9.1; TPT1 inhibitor: -4.2; IDE act: 1.3

What do the screens show for `O=C1NC(=S)N(c2ccccc2)C(=O)C1C(c1ccncc1)C1C(=O)NC(=S)N(c2ccccc2)C1=O` (stereo not given)?
Rpn11 inh: -1.5; Rin1-Abl PPI inh: -0.6; Calb FLC: 7.4; IDE cell inh: -7.5; TPT1 inhibitor: 7.1; IDE act: 4.9

How did CC1=NCCc2c1[nH]c1cc(O)ccc21 do in these assays?
Rpn11 inh: -193.6; Rin1-Abl PPI inh: -10.3; IDE cell inh: -28.4; TPT1 inhibitor: -102.3; IDE act: 65.7*

How did COc1cc(OC)c(OC)cc1/C=C1\C(=O)NC(=O)N(Cc2ccccc2)C1=O do in these assays?
Rpn11 inh: 4.1; Rin1-Abl PPI inh: 0.7; Calb FLC: -15.7; IDE cell inh: 5.5; TPT1 inhibitor: 12.6; IDE act: 2.4

Results for COc1cc(C(c2c(C)[nH]n(-c3ccccc3)c2=O)c2c(C)[nH]n(-c3ccccc3)c2=O)cc(OC)c1OC ?
Rpn11 inh: 24.2; Rin1-Abl PPI inh: 9.7*; Calb FLC: 1.0; IDE cell inh: 0.6; TPT1 inhibitor: 0.6; IDE act: 6.9

How did O=C(NCCCN1CCOCC1)C(Cl)(Cl)Cl do in these assays?
Rpn11 inh: -4.9; Rin1-Abl PPI inh: 1.9; Calb FLC: -15.3; IDE cell inh: 4.7; TPT1 inhibitor: 1.5; IDE act: 6.9

Results for CC(C)[C@H]1C(=O)O[C@H](C(C)C)C(=O)N(C)[C@@H](C(C)C)C(=O)O[C@H](C(C)C)C(=O)N(C)[C@@H](C(C)C)C(=O)O[C@H](C(C)C)C(=O)N1C ?
Rpn11 inh: 1.6; Rin1-Abl PPI inh: 1.9; Calb FLC: 87.8*; IDE cell inh: -1.7; TPT1 inhibitor: 3.5; IDE act: 2.0

How did CCOc1ccc(-c2cc(C)[n+](CCO)c(-c3ccc(OCC)cc3)c2)cc1 do in these assays?
Rpn11 inh: -8.1; Rin1-Abl PPI inh: 0.2; Calb FLC: 91.7*; IDE cell inh: 2.6; TPT1 inhibitor: -1.0; IDE act: 0.3

Results for Cc1ccc(N/N=C/c2c(O)n(-c3ccccc3)c(=O)[nH]c2=O)cc1 ?
Rpn11 inh: 9.7; Rin1-Abl PPI inh: -4.3; Calb FLC: -4.2; IDE cell inh: -1.7; TPT1 inhibitor: 2.9; IDE act: -2.2

What do the screens show for `COC(=O)C1=C(c2ccc(C(C)=O)cc2)C[C@@H]2CC[C@H]1N2C(=O)NC1CC1`?
Rpn11 inh: -1.8; Rin1-Abl PPI inh: -4.2; IDE cell inh: 0.1; IDE act: -1.1

Results for Cc1cc(-c2ccccc2)cc(-c2ccccc2)[n+]1CCc1ccccc1 ?
Rpn11 inh: -34.6; Rin1-Abl PPI inh: -0.7; Calb FLC: 97.0*; IDE cell inh: 3.4; TPT1 inhibitor: 2.1; IDE act: 1.2

How did CN1CCC23c4c5ccc(O)c4O[C@@H]2[C@H](O)C=CC3C1C5 (stereo not given in full) do in these assays?
Rpn11 inh: -2.0; Rin1-Abl PPI inh: -1.6; IDE cell inh: 3.8; IDE act: 7.4

How did O=C(O)c1cc[c]([Hg][Cl])cc1 do in these assays?
Rpn11 inh: 8.2; Rin1-Abl PPI inh: -1.1; IDE cell inh: 96.2*; TPT1 inhibitor: -2.1; IDE act: -61.3

How did Cc1ccccc1NC(=O)c1cc(-c2ccccc2)n(CCCN2CCOCC2)c1C do in these assays?
Rpn11 inh: 8.9; Rin1-Abl PPI inh: 7.3; Calb FLC: -4.8; IDE cell inh: 13.9; TPT1 inhibitor: -2.9

Results for O=C1C2CCN(CC2)C1Cc1ccc(OCc2ccccc2)cc1 (stereo not given) ?
Rpn11 inh: -2.0; Rin1-Abl PPI inh: -2.2; Calb FLC: 109.2*; IDE cell inh: -3.9; TPT1 inhibitor: -1.1; IDE act: -5.1

Results for CCn1cc(C(=O)c2ccccc2)c2ccccc21 ?
Rpn11 inh: 2.6; Rin1-Abl PPI inh: -1.2; Calb FLC: 97.5*; IDE cell inh: -1.8; TPT1 inhibitor: 2.2; IDE act: 3.1

How did O=C(NN=Cc1ccc(N(CCCl)CCCl)cc1)c1cc(=O)[nH]c(=O)[nH]1 do in these assays?
Rpn11 inh: 6.6; Rin1-Abl PPI inh: -0.3; IDE act: 3.4

How did Oc1c(Br)cc(Br)cc1Oc1ccc(Br)cc1Br do in these assays?
Calb FLC: 87.4*; IDE cell inh: -4.6; TPT1 inhibitor: 0.5

How did COc1ccc(Cn2c(O)c(/C=N/NC(=O)c3ccccc3)c(=O)[nH]c2=O)cc1 do in these assays?
Rpn11 inh: 13.2; Rin1-Abl PPI inh: -1.4; Calb FLC: 80.8*; IDE cell inh: 0.1; TPT1 inhibitor: 8.2; IDE act: 2.4

What do the screens show for `COc1ccc(N=C2SCCCN2C)cc1`?
Rpn11 inh: -0.8; Rin1-Abl PPI inh: 4.7; Calb FLC: 6.9; IDE cell inh: -1.4; TPT1 inhibitor: -1.1; IDE act: 0.2

What do the screens show for `Cc1ccc(-c2cc(-c3ccccc3)cc(-c3ccccc3)[n+]2-c2ccccc2C(=O)O)cc1`?
Rpn11 inh: -6.8; Rin1-Abl PPI inh: -0.2; Calb FLC: 95.9*; IDE cell inh: 7.1; TPT1 inhibitor: -2.5; IDE act: -15.0

How did C[C@@H]1CC2(CCCC[N+]2(C)C)C[C@H]1C do in these assays?
Rpn11 inh: 4.2; Rin1-Abl PPI inh: 1.4; Calb FLC: 7.3; IDE cell inh: 8.8; TPT1 inhibitor: -3.0; IDE act: -0.7

What do the screens show for `NC(=O)c1cc(N2CC2)c([N+](=O)[O-])cc1[N+](=O)[O-]`?
Rpn11 inh: 0.7; Rin1-Abl PPI inh: -5.7; IDE cell inh: 6.2; TPT1 inhibitor: -5.0; IDE act: 6.8

How did CCn1c(NN=O)nc2ccccc21 do in these assays?
Rpn11 inh: 25.8; Rin1-Abl PPI inh: 0.1; Calb FLC: 80.4*; IDE cell inh: 5.8; TPT1 inhibitor: -2.9; IDE act: 1.6

What do the screens show for `O=C(CCN1CC1)OCCOC(=O)CCN1CC1`?
Rpn11 inh: 7.8; Rin1-Abl PPI inh: 2.1; IDE act: 2.5

Results for O=C1NC(=S)NC(=O)C1=Cc1ccc2c(c1)CCN2CCCCl ?
Rin1-Abl PPI inh: -1.0; Calb FLC: 0.3; IDE cell inh: 0.5; TPT1 inhibitor: 5.5

Screening results deposited in PubChem BioAssay by several laboratories.
